Experimental data taken from the supplement of paper PMC10849652.
Targets with a hit are over-represented here; the source holds about 8,800 in all. About 0.5% of all pairs of compound and target were hits. Values without a mark were called inactive.

Columns and labels:
Test in all cases: log2 fold change, soluble protein after heating vs DMSO (PISA); higher = thermal stabilisation; K562 lysate, 10 uM; active = over 0.2 and 3.5 SD of the protein, either way, in both replicates (recomputed)
[1] = compound: C#Cc1cccc(Nc2ncnc3cc(OCCOC)c(OCCOC)cc23)c1 [erlotinib]
Procedure, shortened: (§1)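 To prepare the extract, K562 pellets were dounce-homogenised in PBS pH 7.4 with 1 mM MgCl2, giving crude material at 1 mg/mL protein. This was treated with 10 μM compound for 30 min, then heated in aliquots for 3 min over 48°C-58°C before pooling and addition of NP-40 to 0.5% at 4°C. Centrifugation at 21,000xg for 90 min left soluble protein in the supernatant, which TMTpro 16plex LC-MS/MS quantified with equalised channel sums. Results are log-two fold changes in thermal stability compared with solvent controls, from duplicates.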

[2] = compound: C/C(=N\NC(=O)C1=CC(=CC=C1)S(=O)(=O)N2CCOCC2)/C3=C(C=CC(=C3)Cl)O
Procedure, shortened: as §1

[3] = compound: C1=CC(=CC=C1C2=NC3=C(N2)C=C(C=C3)C(=O)N)OC4=CC=C(C=C4)Cl
Procedure, shortened: as §1

[4] = compound: C1=CC2=C(C=CC(=C2)/C=C\3/C(=O)NC(=NCC4=CC=CS4)S3)N=C1
Procedure, shortened: as §1

[5] = compound: C1=CC2=NC=CN=C2C=C1/C=C/3\C(=O)NC(=O)S3
Procedure, shortened: as §1

[6] = compound: C1=CC=C(C=C1)C2=NC(=C(N2)C3=CC=NC=C3)C4=CC(=C(C=C4)Cl)O
Procedure, shortened: as §1

[7] = compound: C1=CC=C2C(=C1)C3=NNC4=CC=CC(=C43)C2=O
Procedure, shortened: as §1

[8] = compound: C1CCN(C1)C(=O)NC2=CC=CC(=C2)NC3=NC=C(C(=N3)NCCC4=CN=CN4)Br
Procedure, shortened: as §1

[9] = compound: C1CN(CCC1(CC2=CC=C(C=C2)Cl)N)C3=NC=NC4=C3C=CN4
Procedure, shortened: as §1

[10] = compound: C1COCCN1CCN2C3=CC=CC=C3N=C2NC(=O)C4=CC(=CC=C4)[N+](=O)[O-] [IRAK-1-4 Inhibitor I]
Procedure, shortened: as §1

[11] = compound: C=CC(=O)N1CCC[C@@H](n2nc(-c3ccc(Oc4ccccc4)cc3)c3c(N)ncnc32)C1 [ibrutinib]
Procedure, shortened: as §1

[12] = compound: CC(=O)c1cnc2ccc(-c3cc(Cl)c(O)c(Cl)c3)nc2c1N[C@H]1CC[C@H](CN(C)C)CC1
Procedure, shortened: as §1

[13] = compound: CC(C)(C)Cn1c(N)nc2ccc(-c3[nH]c(C(C)(C)C)nc3-c3ccc(F)cc3)nc21 [ralimetinib]
Procedure, shortened: as §1

[14] = compound: CC(C)(O)CC(=O)NCCn1ccc2ncnc(Nc3ccc(Oc4cccc(C(F)(F)F)c4)c(Cl)c3)c21
Procedure, shortened: as §1

[15] = compound: CC(C)C1=C2N=C(C=C(N2N=C1)NCC3=CC=CC=C3)NCCCCCCN
Procedure, shortened: as §1

[16] = compound: CC1=C(C(CC(=O)N1)C2=CC=C(C=C2)C(F)(F)F)C(=O)NC3=C(C=C4C(=C3)C=NN4)F
Procedure, shortened: as §1

[17] = compound: CC1=C(C2=C(C=C1)C(=O)C3=CC=CC=C3N2CCCN)C
Procedure, shortened: as §1

[18] = compound: CC1=C(C=C(C=C1)NC(=O)C2=CC(=CC=C2)C(C)(C)C#N)NC3=CC4=C(C=C3)N=CN(C4=O)C
Procedure, shortened: as §1

[19] = compound: CC1=C(C=C(C=C1)NC(=O)C2=CC(=CC=C2)N(C)C)NC(=O)C3=CC=C(C=C3)O
Procedure, shortened: as §1

[20] = compound: CC1=CC=C(C=C1)SC2=C3C=C(SC3=CN=C2)C(=O)N
Procedure, shortened: as §1

Chain of UniProt P20585 (P20585 whole entry, looked up): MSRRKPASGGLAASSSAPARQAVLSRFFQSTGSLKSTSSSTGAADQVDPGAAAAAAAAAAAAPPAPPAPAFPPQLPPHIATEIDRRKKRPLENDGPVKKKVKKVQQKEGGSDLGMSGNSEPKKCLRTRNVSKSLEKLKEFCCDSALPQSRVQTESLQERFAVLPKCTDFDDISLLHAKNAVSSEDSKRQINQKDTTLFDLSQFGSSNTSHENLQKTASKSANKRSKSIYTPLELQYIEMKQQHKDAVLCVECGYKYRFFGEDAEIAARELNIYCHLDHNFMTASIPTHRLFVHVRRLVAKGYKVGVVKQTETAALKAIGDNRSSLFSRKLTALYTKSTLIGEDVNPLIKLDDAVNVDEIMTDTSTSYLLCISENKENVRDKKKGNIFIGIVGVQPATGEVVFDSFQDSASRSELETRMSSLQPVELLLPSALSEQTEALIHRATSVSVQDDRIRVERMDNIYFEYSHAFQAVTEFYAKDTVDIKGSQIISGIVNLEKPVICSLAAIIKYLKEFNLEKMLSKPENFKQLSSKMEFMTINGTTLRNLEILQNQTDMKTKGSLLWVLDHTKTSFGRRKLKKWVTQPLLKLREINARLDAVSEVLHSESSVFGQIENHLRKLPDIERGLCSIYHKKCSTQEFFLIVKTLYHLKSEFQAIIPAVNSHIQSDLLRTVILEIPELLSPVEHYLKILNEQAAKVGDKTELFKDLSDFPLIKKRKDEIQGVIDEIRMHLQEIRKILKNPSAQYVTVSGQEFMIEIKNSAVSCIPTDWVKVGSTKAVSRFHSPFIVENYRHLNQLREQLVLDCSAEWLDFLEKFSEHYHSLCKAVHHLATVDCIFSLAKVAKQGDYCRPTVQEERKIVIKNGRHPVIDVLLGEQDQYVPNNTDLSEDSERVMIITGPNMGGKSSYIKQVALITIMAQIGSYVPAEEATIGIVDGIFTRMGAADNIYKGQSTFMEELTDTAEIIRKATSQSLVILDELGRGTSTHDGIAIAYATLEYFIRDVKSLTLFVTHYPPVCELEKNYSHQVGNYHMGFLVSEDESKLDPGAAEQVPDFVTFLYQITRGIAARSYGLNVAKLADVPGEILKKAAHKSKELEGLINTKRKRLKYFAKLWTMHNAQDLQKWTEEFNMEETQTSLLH
Chain of UniProt O60313 (O60313 whole entry, looked up): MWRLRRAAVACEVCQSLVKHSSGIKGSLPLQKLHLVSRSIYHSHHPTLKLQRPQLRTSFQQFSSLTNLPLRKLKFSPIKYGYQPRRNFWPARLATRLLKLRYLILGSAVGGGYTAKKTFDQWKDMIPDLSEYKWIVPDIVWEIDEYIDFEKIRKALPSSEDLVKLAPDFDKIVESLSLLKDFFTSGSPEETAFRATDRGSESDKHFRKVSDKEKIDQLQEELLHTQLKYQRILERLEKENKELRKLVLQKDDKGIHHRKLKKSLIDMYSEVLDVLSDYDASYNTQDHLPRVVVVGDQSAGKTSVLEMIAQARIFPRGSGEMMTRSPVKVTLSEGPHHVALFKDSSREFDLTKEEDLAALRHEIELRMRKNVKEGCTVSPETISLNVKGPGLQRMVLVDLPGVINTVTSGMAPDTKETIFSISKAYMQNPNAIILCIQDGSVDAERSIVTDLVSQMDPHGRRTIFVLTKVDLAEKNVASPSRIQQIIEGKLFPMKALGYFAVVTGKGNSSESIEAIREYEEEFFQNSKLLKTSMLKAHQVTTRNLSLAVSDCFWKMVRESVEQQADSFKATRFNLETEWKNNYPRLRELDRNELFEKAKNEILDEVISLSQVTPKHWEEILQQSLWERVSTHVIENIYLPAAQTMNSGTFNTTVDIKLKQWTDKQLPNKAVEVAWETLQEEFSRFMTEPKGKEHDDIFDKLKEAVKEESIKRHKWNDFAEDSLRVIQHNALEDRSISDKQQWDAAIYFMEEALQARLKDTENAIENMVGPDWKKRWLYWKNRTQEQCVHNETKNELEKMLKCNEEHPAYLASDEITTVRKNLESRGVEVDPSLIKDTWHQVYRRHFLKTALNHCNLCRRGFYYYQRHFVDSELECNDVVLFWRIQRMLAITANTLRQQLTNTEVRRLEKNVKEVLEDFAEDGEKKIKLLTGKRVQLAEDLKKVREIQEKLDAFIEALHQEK
Chain of UniProt P52179 (P52179 whole entry, looked up): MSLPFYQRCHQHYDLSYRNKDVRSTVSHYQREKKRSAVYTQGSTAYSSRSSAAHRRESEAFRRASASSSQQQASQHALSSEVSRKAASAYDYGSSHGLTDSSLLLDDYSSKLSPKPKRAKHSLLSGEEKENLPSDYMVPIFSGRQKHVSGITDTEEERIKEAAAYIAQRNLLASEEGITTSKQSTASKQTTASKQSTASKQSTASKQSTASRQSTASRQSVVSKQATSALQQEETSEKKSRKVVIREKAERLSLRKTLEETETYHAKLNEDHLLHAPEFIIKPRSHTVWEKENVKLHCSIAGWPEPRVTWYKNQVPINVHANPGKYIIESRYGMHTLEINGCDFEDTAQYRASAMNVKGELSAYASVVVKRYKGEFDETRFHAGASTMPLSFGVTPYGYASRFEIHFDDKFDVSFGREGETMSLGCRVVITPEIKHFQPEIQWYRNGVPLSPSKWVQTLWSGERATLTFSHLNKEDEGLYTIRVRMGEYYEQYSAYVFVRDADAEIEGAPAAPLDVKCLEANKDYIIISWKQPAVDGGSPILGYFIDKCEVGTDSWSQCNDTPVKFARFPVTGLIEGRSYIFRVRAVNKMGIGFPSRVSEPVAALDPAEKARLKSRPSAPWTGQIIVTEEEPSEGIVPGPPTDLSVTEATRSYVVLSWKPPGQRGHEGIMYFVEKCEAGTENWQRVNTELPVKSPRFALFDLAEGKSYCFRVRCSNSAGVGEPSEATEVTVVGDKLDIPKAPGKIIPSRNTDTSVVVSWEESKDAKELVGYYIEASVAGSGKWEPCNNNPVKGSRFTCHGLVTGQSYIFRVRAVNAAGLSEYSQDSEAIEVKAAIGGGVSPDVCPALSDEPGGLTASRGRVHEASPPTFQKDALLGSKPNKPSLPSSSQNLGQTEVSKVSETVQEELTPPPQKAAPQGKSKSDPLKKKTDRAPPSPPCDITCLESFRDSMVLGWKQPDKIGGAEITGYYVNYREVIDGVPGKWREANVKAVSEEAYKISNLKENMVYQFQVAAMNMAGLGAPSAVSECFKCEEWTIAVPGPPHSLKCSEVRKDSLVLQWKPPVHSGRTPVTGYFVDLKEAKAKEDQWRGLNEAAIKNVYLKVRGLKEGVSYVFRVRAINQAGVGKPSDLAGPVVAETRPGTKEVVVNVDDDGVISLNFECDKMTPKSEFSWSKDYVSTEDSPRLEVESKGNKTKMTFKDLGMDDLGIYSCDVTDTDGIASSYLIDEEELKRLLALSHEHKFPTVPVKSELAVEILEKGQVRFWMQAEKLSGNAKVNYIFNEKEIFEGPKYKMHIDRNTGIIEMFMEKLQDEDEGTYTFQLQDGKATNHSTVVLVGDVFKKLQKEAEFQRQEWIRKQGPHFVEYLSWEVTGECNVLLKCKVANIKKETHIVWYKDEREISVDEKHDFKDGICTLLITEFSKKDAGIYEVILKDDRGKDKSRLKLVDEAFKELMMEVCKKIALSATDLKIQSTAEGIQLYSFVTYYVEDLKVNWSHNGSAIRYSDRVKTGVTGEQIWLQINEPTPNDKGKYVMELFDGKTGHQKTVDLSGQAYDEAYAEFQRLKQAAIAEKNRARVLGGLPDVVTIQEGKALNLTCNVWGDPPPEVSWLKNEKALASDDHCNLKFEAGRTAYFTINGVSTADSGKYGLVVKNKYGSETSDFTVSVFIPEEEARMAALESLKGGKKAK
Chain of UniProt Q9UBD5 (Q9UBD5 whole entry, looked up): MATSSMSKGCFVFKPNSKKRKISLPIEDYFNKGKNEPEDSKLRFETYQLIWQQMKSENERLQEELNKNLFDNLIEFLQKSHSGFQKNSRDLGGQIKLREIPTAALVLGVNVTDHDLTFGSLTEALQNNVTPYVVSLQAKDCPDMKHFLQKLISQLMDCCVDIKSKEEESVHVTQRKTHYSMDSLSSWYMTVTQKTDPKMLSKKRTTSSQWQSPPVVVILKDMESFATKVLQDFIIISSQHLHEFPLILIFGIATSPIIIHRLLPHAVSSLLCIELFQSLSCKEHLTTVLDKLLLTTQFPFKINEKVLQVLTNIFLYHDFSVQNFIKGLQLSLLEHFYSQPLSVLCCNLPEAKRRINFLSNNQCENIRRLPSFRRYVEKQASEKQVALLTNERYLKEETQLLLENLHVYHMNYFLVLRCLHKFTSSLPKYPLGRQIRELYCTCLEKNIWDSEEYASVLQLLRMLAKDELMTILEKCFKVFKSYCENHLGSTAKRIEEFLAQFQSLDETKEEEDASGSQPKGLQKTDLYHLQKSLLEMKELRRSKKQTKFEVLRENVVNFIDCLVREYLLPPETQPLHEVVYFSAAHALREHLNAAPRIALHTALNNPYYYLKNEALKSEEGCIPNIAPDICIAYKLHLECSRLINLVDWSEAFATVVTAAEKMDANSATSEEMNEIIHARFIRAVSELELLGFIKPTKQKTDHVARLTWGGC

Row | Target | log2 fold change [1] | log2 fold change [2] | log2 fold change [3] | log2 fold change [4] | log2 fold change [5] | log2 fold change [6] | log2 fold change [7] | log2 fold change [8] | log2 fold change [9] | log2 fold change [10] | log2 fold change [11] | log2 fold change [12] | log2 fold change [13] | log2 fold change [14] | log2 fold change [15] | log2 fold change [16] | log2 fold change [17] | log2 fold change [18] | log2 fold change [19] | log2 fold change [20]
1 | ORC3 isoform 2 (UniProt Q9UBD5) | -0.006 | -0.048 | -0.046 | 0.004 | 0.053 | -0.011 | -0.045 | -0.015 | -0.007 | -0.008 | -0.034 | 0.007 | 0.034 | -0.05 | 0.008 | 0.048 | -0.036 | 0.003 | 0.029 | -0.012
2 | MYOM1 (UniProt P52179) | -0.015 | 0.033 | -0.062 | -0.228 | -0.076 | -0.009 | 0.098 | -0.023 | 0.142 | 0.503 (active) | -0.017 | 0.016 | 0.254 | 0.026 | -0.017 | 0.011 | -0.156 | 0.052 | -0.083 | -0.025
3 | OPA1 isoform 2 (UniProt O60313) | 0.003 | 0.03 | -0.078 | 0.024 | 0.01 | -0.022 | -0.026 | -0.015 | 0.021 | 0.003 | -0.001 | 0.006 | -0.004 | -0.036 | -0.035 | 0.031 | 0.026 | 0.024 | 0.046 | 0.02
4 | MSH3 (UniProt P20585) | -0.046 | -0.021 | 0.042 | 0.011 | -0.025 | 0.007 | -0.026 | -0.038 | 0.058 | 0.004 | 0 | -0.017 | 0.024 | -0.037 | -0.039 | 0.023 | -0.025 | -0.018 | -0.007 | -0.005
